Out of some 360,000 compounds screened, about 25,000 (6.9%) were called active. Not shown: some 9% with an inconclusive outcome. The call rests on the fitted dose curve; in most records, active means well fitted inhibition curve with a large enough effect; inconclusive means small, poorly fitted or top-dose-only effect; inactive means flat fitted curve, though single readings scatter. For the sample, actives were picked, then their nearest neighbours and some compounds at random.
target: Luciferin 4-monooxygenase (Photinus pyralis) (UniProt P08659); test: qHTS profiling assay for firefly luciferase inhibitor/activator using purifed enzyme and Km concentrations of substrates (counterscreen for miR-21 project); conditions: purified FLuc, luminescence inhibition; series mostly up to 57.5 µM; activity change, negative = inhibition: at the top concentration; further: nearly all actives have a fitted effect of over 55% in size;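 on activity change, negative = inhibition: plate controls were vehicle for no effect and reference inhibitor for full effect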
Method in brief: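 Purified P. pyralis luciferase (10nM final) with 10uM D-luciferin and 10uM ATP (Km levels) in 50mM Tris acetate pH 7.5, 10mM Mg acetate, 0.01% Tween-20, 0.05% BSA; qHTS 6-point titration, ~60 µM downward; luminescence read.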
Potency means the concentration at half of the fitted maximal effect.

Luciferin 4-monooxygenase (Photinus pyralis), sequence (P08659 whole entry, looked up): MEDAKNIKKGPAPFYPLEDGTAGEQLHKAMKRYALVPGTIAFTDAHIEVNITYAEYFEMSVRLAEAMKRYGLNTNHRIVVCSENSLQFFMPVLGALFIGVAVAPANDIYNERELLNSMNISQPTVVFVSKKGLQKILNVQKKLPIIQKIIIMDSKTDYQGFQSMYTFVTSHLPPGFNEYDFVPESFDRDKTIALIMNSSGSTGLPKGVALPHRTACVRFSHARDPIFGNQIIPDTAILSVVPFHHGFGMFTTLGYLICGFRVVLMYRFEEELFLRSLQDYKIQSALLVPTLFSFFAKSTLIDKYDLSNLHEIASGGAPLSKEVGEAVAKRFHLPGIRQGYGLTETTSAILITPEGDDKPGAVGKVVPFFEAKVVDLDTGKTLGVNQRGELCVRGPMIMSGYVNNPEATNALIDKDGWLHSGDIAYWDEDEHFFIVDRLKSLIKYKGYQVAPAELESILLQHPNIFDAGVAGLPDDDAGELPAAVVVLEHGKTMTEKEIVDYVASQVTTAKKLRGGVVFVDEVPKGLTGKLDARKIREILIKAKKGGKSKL

SMILES | Potency | activity change, negative = inhibition
O=C(Nc1nnc(CCc2ccccc2)s1)C1CCCO1 (stereo unspecified) | – | -2.69% (inactive)
CCOC(=O)N1CCN(C(=O)COc2ccc3oc4c(c3c2)CCCC4)CC1 | – | -16.5% (inactive)
Cc1ccc(NC(=O)C2CCN(S(=O)(=O)c3cc(-c4noc(C)n4)ccc3C)CC2)c(C)c1 | – | -1.93% (inactive)
Cc1ccc(Nc2nc(Cl)c(C=O)s2)cc1 | 12 µM (active) | –
O=C(O)Cc1ccc(NCc2ccccc2Cl)cc1 | 7.57 µM (active) | –
Cc1sc2ncn(CC(=O)NCCCC(=O)N(C)Cc3ccccc3)c(=O)c2c1C | – | 1.87% (inactive)
COc1ccccc1OCC(=O)OCn1c(SC)nnc(C)c1=O | – | 2.06% (inactive)
COc1ccccc1N1CC(O)=C(c2nc3ccccc3s2)C1=N | – | -8.44% (inactive)
COc1ccc2cc(C3=CC(=O)C[C@H](c4ccc5c(c4)OCO5)C3)ccc2c1 | – | 3.7% (inactive)
COc1ccc(-c2nc3c4ccccc4n(CC(=O)Nc4ccc(C(C)=O)cc4)c(=O)n3n2)cc1 | – | 5.2% (inactive)
Cc1ccc(Nc2nc(-c3sc(NC(=O)c4ccccc4)nc3C)cs2)cc1 | 12 µM (active) | –
CCCn1c(NCc2ccccc2F)nc2ccccc21 | – | -15.2% (inactive)
CCCCn1c(CNC(=O)C23CC4CC(CC(C4)C2)C3)nnc1SCC(=O)Nc1ccc(C)cc1 | – | -12.5% (inactive)
CN(C)C(CNC(=O)c1cccc(C#N)c1)c1ccco1 (stereo unspecified) | – | -2.34% (inactive)
COc1ccccc1NC(=O)C1=C(C)Nc2nc(SCC(=O)c3ccc(C)cc3)nn2C1c1ccccc1C (stereo unspecified) | – | 5.07% (inactive)
Cc1cccc(NC(=O)C2CCN(S(=O)(=O)c3c(C)noc3/C=C/c3ccco3)CC2)c1 | – | -0.915% (inactive)
CCCn1c(NCc2ccc(N(CC)CC)cc2)nc2ccccc21 | – | -3.91% (inactive)
Cn1c(=O)c2c(nc(SCC(=O)Nc3ccc(F)cc3)n2Cc2ccc(Cl)cc2)n(C)c1=O | – | -3.31% (inactive)
c1ccc2c(c1)OCCOCCOCCO2 | – | 0.575% (inactive)
O=C(Nc1ccccc1F)C(c1ccccc1)N1Cc2ccccc2C1=O (stereo unspecified) | – | 4.63% (inactive)
O=C(CSC(=S)N1CCCCC1)c1c(F)cccc1F | 2.13 µM (active) | –
COc1ccc(-c2cn[nH]c2-c2ccc(OC)cc2)cc1 | – | 4.38% (inactive)
CCN(CC)S(=O)(=O)c1cc(C(=O)Nc2cc(S(=O)(=O)N3CCOCC3)ccc2N2CCCC2)ccc1F | – | 0.283% (inactive)

SMILES | Potency | activity change, negative = inhibition
COc1cc2c(=O)c(S(=O)(=O)c3ccc(C(C)C)cc3)cn(Cc3ccccc3C)c2cc1OC | – | -1.62% (inactive)
O=C(CSc1nc2c(c(=O)[nH]1)CN(Cc1ccc3c(c1)OCO3)CC2)Nc1cc(F)ccc1F | – | -4.96% (inactive)
O=C(CSc1nnc(-c2ccccc2F)o1)Nc1cccc(C(F)(F)F)c1 | – | -12.9% (inactive)
COc1ccc(Nc2nc(-c3ccccc3)cs2)cc1 | 0.601 µM (active) | –
COc1ccccc1N1CC(C(=O)NCCN2C(=O)S/C(=C\c3cccnc3)C2=O)CC1=O (stereo unspecified) | – | -1.81% (inactive)
CCc1ccc(NC(=O)Nc2ccncc2)cc1 | 9.53 µM (active) | –
CCc1ccccc1NC(=O)N1CCN(C(=O)c2nsc3ccccc23)CC1 | – | -4.65% (inactive)
O=C(Nc1ccc(O)c(-c2nc3ccccc3o2)c1)c1ccc(-c2cccc(Cl)c2)o1 | – | 3.47% (inactive)
O=C(c1ccc(Cl)nc1)N1CCN(S(=O)(=O)c2ccc3c(c2)OCCO3)CC1 | – | -2.36% (inactive)
Cc1ccc(CN2COc3cc(C)c4c(oc(=O)c5ccccc54)c3C2)cc1 | – | -7.2% (inactive)
COc1cccc(OCCn2c(-c3ccc(Br)cc3)nc3ccccc3c2=O)c1 | – | -7.08% (inactive)
Cc1nnc(SCC(=O)NCCOc2ccc(Cl)cc2)n1-c1ccccc1 | – | -2.21% (inactive)
COc1ccc(/C=C/C(=O)c2ccc(NS(=O)(=O)c3ccc(C)cc3)cc2)cc1O | 6.01 µM (active) | –
Cc1nc(NC2=NC(C(=O)Nc3ccc(Cl)cc3)CC(=O)N2)nc2ccccc12 (stereo unspecified) | – | 0.404% (inactive)
Cc1ccc(CNC(=O)c2c(O)nc3c(C)cccn3c2=O)cc1 | – | -7.24% (inactive)
CCCOc1ccc(C(=O)NCCc2ccccc2)cc1 | 1.07 µM (active) | –
COc1cccc(CNC(=O)c2cc(=O)[nH]c3ccc(S(=O)(=O)N4CCCCC4)cc23)c1 | – | 3.34% (inactive)
Cc1cccc(C(=O)N2CCc3c([nH]c4ccccc34)C2CC(C)C)n1 (stereo unspecified) | 16.9 µM (active) | –
CC(C)C(C)NC(=O)COc1ncnc2ccccc12 (stereo unspecified) | – | 4.9% (inactive)
O=C(Nc1cc2ccccc2oc1=O)C1CCCCC1 | 2.39 µM (active) | –
COCCn1c(C)cc(C(=O)CSc2nnc(C3CC3)n2C2CC2)c1C | 19 µM (active) | –
Cc1ccc(S(=O)(=O)NCCC(=O)Nc2ccc(C)c(Cl)c2)cc1C | – | 4.43% (inactive)
C/C(=N\NC(=O)c1nc(C)cc(C)n1)c1ccccc1 | 12 µM (active) | –

SMILES | Potency | activity change, negative = inhibition
O=C(NCC(c1cccs1)N1CCOCC1)c1cc(-c2ccccn2)nc2ccccc12 (stereo unspecified) | – | -10.4% (inactive)
O=C(CN(c1ccccc1)S(=O)(=O)c1ccc(Cl)cc1)Nc1ccccc1C(=O)N1CCCC1 | – | -0.092% (inactive)
Cc1ccc2[nH]c3c(=O)n(CC(=O)NC(C)C)ncc3c2c1 | – | -5.07% (inactive)
Cc1ccc(CSc2ccc(S(=O)(=O)N3CCCCC3)cn2)cc1 | – | 4.03% (inactive)
COc1cccc(CNC(=O)C2CCC(CNS(=O)(=O)c3cccs3)CC2)c1 (stereo unspecified) | – | -0.944% (inactive)
O=C(NCCc1ccccn1)c1cccnc1Oc1ccc(Cl)cc1 | – | -0.702% (inactive)
CCCCc1ccc(NS(=O)(=O)c2cccc(C(=O)N3CCCN(C)CC3)c2)cc1 | – | -0.803% (inactive)
CCC(=O)c1cc2c(cc1NC(=O)c1cccs1)OCCO2 | – | -16.3% (inactive)
COC(=O)[C@H](Cc1ccccc1)NC(=O)Nc1ccc(OC)cc1 | – | -2.85% (inactive)
COC(=O)c1ccc(C2C(C(=O)Nc3ccccc3)=C(C)Nc3nc4ccccc4n32)cc1 (stereo unspecified) | – | 1.14% (inactive)
CCOC(=O)Cc1csc(NC(NC(=O)OCC)(C(F)(F)F)C(F)(F)F)n1 | – | 0.679% (inactive)
CCCc1cc(C(=O)Nc2ccc(C(=O)OC)cc2)cs1 | – | -14.7% (inactive)
Cn1cnnc1SCC(=O)Nc1ccc(N2CCOCC2)cc1 | – | -16.7% (inactive)
Cc1ccc(-c2nc3ccccc3[nH]2)cc1N | 2.39 µM (active) | –
O=C(NCCOc1ccccc1)c1ccccc1 | 4.78 µM (active) | –
CCCOC1CCCN(C(=O)c2cc(COc3cncc(Cl)c3)on2)C1 (stereo unspecified) | 10.7 µM (active) | –
CCc1nn(CC(=O)N2CCN(c3ccc(Cl)cc3)CC2)c(=O)c2cc3occc3n12 | – | -18.2% (inactive)
CNC(=O)c1nnn(-c2ccccc2)c1C(=O)NC | – | -2.19% (inactive)
O=C(O)CS/C(=C\c1ccc(F)cc1)c1nc2ccccc2s1 | 23.9 µM (active) | –
CCOC(=O)c1ccc(NC(=O)Cc2cccs2)cc1 | 15.1 µM (active) | –
O=C(CN(CC1CCCO1)C(=O)CNS(=O)(=O)c1ccc(F)cc1)NCc1ccco1 (stereo unspecified) | – | -0.026% (inactive)
CC1(C)CC(=O)C=C(c2cccc3c2Oc2ccccc2S3)C1 | – | -3.41% (inactive)
O=C(Nc1ccc(F)cc1)C(=O)c1cn(CC(=O)N2CCOCC2)c2ccccc12 | 2.69 µM (active) | –

SMILES | Potency | activity change, negative = inhibition
Cc1cc(C)cc(-n2c(SCC(=O)NCC3CCCO3)nc3c([nH]c4ccccc43)c2=O)c1 (stereo unspecified) | – | -0.071% (inactive)
O=C(N/N=C/c1ccc2c(c1)OCO2)C(=O)N1CCCC1 | 15.1 µM (active) | –
CCCC12CN3CC(C)(CN(C1)C3c1ccccc1Cl)C2=O (stereo unspecified) | – | -2.81% (inactive)
O=C(Nc1cc(C(F)(F)F)ccc1Cl)c1cc2nc(-c3ccc4c(c3)OCO4)cc(C(F)(F)F)n2n1 | – | 4.73% (inactive)
COc1ccc(NC(=O)c2cccc3c2C(=O)N(CC2CCCO2)C3)cc1OC (stereo unspecified) | 26.9 µM (active) | –
O=C(COC(=O)c1ccncc1)c1ccccc1 | 23.9 µM (active) | –
Cc1ccc(NC(=O)CCCNC(=O)c2ccc(Cl)cc2)cc1S(=O)(=O)N1CCCCC1 | – | -1.07% (inactive)
COCCN(C(=O)CCC(=O)Nc1ccccn1)C(C(=O)NCCC(C)C)c1ccc(OC)cc1 (stereo unspecified) | – | -1.3% (inactive)
CCOc1ccc(CC(=O)NCCc2csc3nc(-c4ccccc4F)nn23)cc1 | – | -11% (inactive)
CN(C)c1ccc(/C=C/C(=O)c2ccc(O)cc2)cc1[N+](=O)[O-] | 12 µM (active) | –
O=C(Nc1ccc(OC(F)(F)F)cc1)c1cc2c(=O)n3ccccc3nc2s1 | – | 1.26% (inactive)
O=C(CSc1nc(-c2cccc(F)c2)[nH]c1-c1ccccc1)Nc1ccc2c(c1)OCO2 | – | -13.3% (inactive)
CSc1ncccc1C(=O)NCc1ccccc1Cl | – | 4.91% (inactive)
Cc1cccc(C(CC(=O)NCC2(c3ccccc3)CCCC2)c2ccccc2)c1O (stereo unspecified) | – | 1.15% (inactive)
COc1cccc(OC)c1C(=O)Nc1nnc(C(C)C)s1 | – | -4.11% (inactive)
O=C(Cn1nnc(-c2ccccc2)n1)NC(=O)NC1CCCC1 | – | 3.07% (inactive)
O=C(CSc1nccn1Cc1ccc(Cl)cc1)NCc1ccccc1 | – | -9.76% (inactive)
CCCn1nnnc1NC(=O)COc1ccc(Cl)cc1C | – | -1.34% (inactive)
O=C(Nc1ccc(F)cc1F)c1cnn(-c2ccc(F)cc2)c1-n1cccc1 | – | 0.499% (inactive)
O=C(COC(=O)Cc1ccc(Br)cc1)Nc1ccc(N2CCOCC2)cc1 | – | 1.52% (inactive)
O=C(Nc1ccccc1-c1nc2ccccc2[nH]c1=O)c1cccs1 | – | -3.19% (inactive)
O=S(=O)(NC1CC1)c1ccc(F)c(F)c1 | – | -2.04% (inactive)
CC(C)=C1SC(N2CCN(c3ccc(C)c(Cl)c3)CC2)=NC1=O | – | -0.828% (inactive)

SMILES | Potency | activity change, negative = inhibition
COc1ccc(C)cc1N(CC(=O)N1CCC(C)CC1)S(=O)(=O)c1ccc(C)cc1 | – | -7.97% (inactive)
Cc1ccccc1NC(=O)c1c(NC(=O)c2ccccc2F)sc2c1CCC(C)C2 (stereo unspecified) | – | -1.42% (inactive)
O=C(Nc1ccc(Oc2ccccc2)cc1)C1CCN(S(=O)(=O)c2ccc(Cl)cc2)CC1 | – | 0.879% (inactive)
CC(C)(C)C(=O)Nc1ccc(C(=O)N/N=C/c2ccccc2OC(=O)c2ccc(Cl)cc2Cl)cc1 | – | -12% (inactive)
CS(=O)(=O)c1ccc2nc(NC(=O)c3ccc(Cl)nc3)sc2c1 | 21.3 µM (active) | –
O=S(=O)(c1cccs1)N1CCN(CCOc2ccccc2)CC1 | – | -0.715% (inactive)
CCCCN(C(=O)C(CCSC)N1C(=O)c2ccccc2C1=O)c1c(N)n(CCC)c(=O)[nH]c1=O (stereo unspecified) | – | -0.596% (inactive)
CCOC(=O)C(Cc1ccccc1)NC(=O)CCc1c(C)nc2c(c(C)nn2-c2ccc(C)c(C)c2)c1C (stereo unspecified) | – | -1.42% (inactive)
Cc1cccc(CNC(=O)c2cnc3sc(N4CCCCC4)nn3c2=O)c1 | – | -1.04% (inactive)
CC(C)(C)c1ccc(C(=O)NCC(c2ccc(Cl)cc2)N2CCOCC2)cc1 (stereo unspecified) | – | -10.9% (inactive)
COc1ccc(Cn2c(=S)[nH]c3cc(C(=O)N4CCCCC4)ccc3c2=O)cc1 | – | 4.8% (inactive)
COc1ccc2oc(=O)c(-c3cn4c(n3)sc3cc(OC)ccc34)cc2c1 | – | -17.1% (inactive)
COc1cc(Cl)c(NC(=O)C(NS(=O)(=O)c2cccs2)C(C)C)c(OC)c1 (stereo unspecified) | – | -2.46% (inactive)
CCOC(=O)c1c(N)nn(C(=O)c2ccccc2)c1-c1ccccc1 | – | 0.583% (inactive)
CCC(C)Sc1nnc(-c2c[nH]c3ccccc23)n1CCOC (stereo unspecified) | – | -6.48% (inactive)
O=C(CSc1ncc(CO)n1Cc1ccc(F)cc1)NCc1ccco1 | – | 2.1% (inactive)
COc1ccc2c(CNCCc3ccccc3C)c(C(=O)O)n(Cc3ccccc3C)c2c1 | – | -6.19% (inactive)
O=C(CNC(=O)c1ccccc1F)c1ccc(Br)cc1 | 2.69 µM (active) | –
COc1ccc(-c2nc(CN3CCC(C(=O)NCc4ccccc4)CC3)c(C)o2)cc1OC | – | -0.814% (inactive)

— PubChem BioAssay AID588342 (National Center for Advancing Translational Sciences (NCATS), 2011)
